Measured values taken from paper PMC5540273 (PLoS ONE, 2017).

Columns and labels:
Conditions in all cases: concentration: 1 μM, replicates: in singlicate; n = 1
ASK2 = test system: T1, ASK2
T1 construct: gene MAP3K6

AURKA = test system: AURKA
AURKB = test system: AURKB
AURKC = test system: AURKC
AXL = test system: AXL
BIKE = test system: T2, BIKE
T2 construct: gene BMP2K

BLK = test system: BLK
BMPR1A = test system: BMPR1A
BMPR1B = test system: BMPR1B
BMPR2 = test system: BMPR2
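Also: KINOMEscan kinase panel screen.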

Structure (SMILES) | %Inh (ASK2) | %Inh (AURKA) | %Inh (AURKB) | %Inh (AURKC) | %Inh (AXL) | %Inh (BIKE) | %Inh (BLK) | %Inh (BMPR1A) | %Inh (BMPR1B) | %Inh (BMPR2)
COc1cccc(CC(=O)N2CCc3cc(-c4cn(C)c5ncnc(N)c45)ccc32)c1 [GSK2608899] | 12% | 52% | 87% | 48% | 96.2% | 21% | 36% | 6% | 6% | 0%
O=C(Nc1n[nH]c2nc(-c3cccc(O)c3)ccc12)C1CC1 [SB-711805] | 0% | 9% | 19% | 23% | 12% | 34% | 0% | 8% | 86% | 34%
Cc1ccc(O)cc1Nc1ccnc2ccc(C(C)(C)C)cc12 [GW856805] | 32% | 30% | 36% | 24% | 42% | 9% | 95.1% | 16% | 79% | 33%
Cc1cc(-c2c(-c3ccc(F)cc3)ncn2CCCN2CCOCC2)nc(N)n1 [SB-222517] | 14% | 28% | 39% | 3% | 0% | 0% | 8% | 20% | 0% | 35%
CN(C)CCOc1ccc(-c2cc(-c3ccc(Cl)c(O)c3)c(-c3ccncc3)[nH]2)cc1.Cl.Cl [SB-684387] | 0% | 21% | 0% | 0% | 0% | 0% | 64% | 90.6% | 29% | 10%
N#CC1(c2cccc(C(=O)Nc3cccc(Oc4ccc5nc(NC(=O)C6CC6)sc5n4)c3)c2)CC1 | 3% | 0% | 57% | 48% | 62% | 1% | 95.2% | 0% | 0% | 0%
CN(c1ccc(F)c(NC(=O)c2cccc(OC(C)(C)C#N)c2Cl)c1)c1ccc2nc(NC(=O)C3CC3)sc2n1 | 6% | 22% | 4% | 0% | 6% | 0% | 96.3% | 0% | 0% | 0%
Cc1ccc(NC(=O)c2ccnc(N3CCCCC3)c2)cc1-c1ccc(C(=O)NCC2CC2)cc1 [GW775610] | 0% | 66% | 25% | 35% | 31% | 10% | 10% | 0% | 0% | 0%
CC(C)c1nc(-c2cccc(NS(=O)(=O)c3c(F)cccc3F)c2)c(-c2ccnc(Nc3ccc(N4CCOCC4)nc3)n2)s1.Cl [GSK1723980] | 20% | 41% | 42% | 50% | 74% | 19% | 99.8% | 67% | 99.7% | 0%
O=C(O)C(F)(F)F.O=c1[nH]ccc2nc(N[C@@H]3CCNC3)nc(Nc3cc(Cl)cc(Cl)c3)c12 [GSK2188764] | 4% | 97.3% | 75% | 69% | 92.1% | 97.6% | 0% | 0% | 0% | 70%
Cc1ccc(O)cc1Nc1ccnc2cc(-c3ccc(CN4CCCCC4)o3)ccc12 [GW557777] | 0% | 0% | 0% | 15% | 0% | 4% | 99.7% | 61% | 99.9% | 0%
CCNc1nccc(-c2c(-c3ccc(F)cc3)ncn2C2CCN(C)CC2)n1 | 0% | 0% | 0% | 8% | 0% | 13% | 3% | 0% | 0% | 0%
COc1cccc(NC(=O)NCCNc2ccnc(Nc3ccc(F)cc3)n2)c1 [GSK1379879] | 0% | 19% | 40% | 45% | 3% | 14% | 18% | 0% | 0% | 5%
CN(C)c1ncnc2nc[nH]c12 [SKF-31736] | 0% | 12% | 54% | 0% | 0% | 0% | 0% | 0% | 7% | 46%
Cc1cccc(Nc2nc(N[C@H]3CCCC[C@H]3N)ncc2C(N)=O)c1.Cl [GSK986310] | 6% | 0% | 24% | 62% | 59% | 50% | 67% | 12% | 0% | 28%
COC(=O)Nc1nc2ccc(Oc3ccc(CC(=O)Nc4cc(C(F)(F)F)ccc4F)cc3)cc2[nH]1 [GW680903] | 0% | 0% | 60% | 52% | 23% | 3% | 32% | 6% | 0% | 1%
COc1cccc(C2=C(Nc3cccc(O)c3)C(=O)NC2=O)c1 [SB-390771] | 0% | 16% | 24% | 0% | 1% | 0% | 0% | 0% | 0% | 36%

Structure (SMILES) | %Inh (ASK2) | %Inh (AURKA) | %Inh (AURKB) | %Inh (AURKC) | %Inh (AXL) | %Inh (BIKE) | %Inh (BLK) | %Inh (BMPR1A) | %Inh (BMPR1B) | %Inh (BMPR2)
O=C(Nc1c(F)cccc1F)c1cc(C(=O)c2ccccc2F)c[nH]1 [GSK1326180] | 0% | 0% | 0% | 0% | 24% | 0% | 0% | 6% | 0% | 1%
Nc1ncc(-c2cn[nH]c2)c2scc(-c3ccc4c(c3)CCN4C(=O)Cc3ccccc3)c12 [GSK2593067] | 21% | 13% | 98.6% | 87% | 98.8% | 67% | 96% | 0% | 0% | 0%
O=C(Nc1n[nH]c2nc(-c3ccccc3O)ccc12)C1CC1 [SB-711880] | 34% | 31% | 81% | 6% | 18% | 41% | 0% | 0% | 0% | 8%
CN(C)CCNS(=O)(=O)c1ccc(-c2ccnc3[nH]ccc23)cc1 [GSK977620] | 23% | 2% | 57% | 85% | 93.1% | 82% | 6% | 0% | 0% | 0%
Nc1cccc(-c2ccc3c(N)n[nH]c3c2)c1 [GSK2193613] | 0% | 10% | 0% | 46% | 0% | 82% | 87% | 0% | 89% | 3%
Cl.O=C(Nc1ccc(Oc2ccc3[nH]c(NC(=O)c4ccco4)nc3c2)cc1)Nc1cc(C(F)(F)F)ccc1F [GW683134] | 0% | 0% | 92.6% | 50% | 96% | 15% | 54% | 0% | 0% | 0%
CN(c1ccc2c(c1)nc(NCc1ccccc1)n2C)c1ccnc(Nc2ccc(CS(C)(=O)=O)cc2)n1.Cl [GW811603] | 0% | 87% | 79% | 63% | 85% | 24% | 39% | 0% | 4% | 22%
O=C1NC(=O)C(c2ccccc2Cl)=C1Nc1cccc(Cl)c1 [SB-342409] | 0% | 0% | 22% | 0% | 0% | 15% | 2% | 0% | 0% | 0%
Cn1cc(-c2ccc3c(c2)CCN3C(=O)Cc2cc(F)cc(C(F)(F)F)c2)c2c(N)ncnc21 [GSK2635225] | 0% | 20% | 56% | 54% | 94% | 23% | 40% | 0% | 0% | 0%
CNc1nccc(-c2ccc3c(N)n[nH]c3c2)n1 [GSK2206003] | 0% | 8% | 0% | 46% | 0% | 94.1% | 54% | 7% | 71% | 6%
COc1ccc(C2=C(Nc3cccc(O)c3)C(=O)NC2=O)cc1 [SB-390766] | 7% | 13% | 33% | 0% | 35% | 0% | 0% | 0% | 0% | 24%
Cl.Cl.NC(CNC(=O)c1cc(Br)c(-c2ccnc3[nH]ccc23)s1)c1ccccc1 (stereo not drawn) [GSK1322949] | 20% | 67% | 35% | 95.2% | 90.8% | 100% | 44% | 0% | 12% | 58%
CC(C)(C)c1ccc(C(=O)Nc2cn3cc(-n4ccnc4)ccc3n2)cc1 | 6% | 0% | 24% | 0% | 0% | 0% | 0% | 3% | 0% | 8%
Cc1cc(-c2ccnc(Nc3cccc(C#N)c3)n2)cc(C)c1O [GSK1440913] | 11% | 47% | 19% | 70% | 51% | 99.5% | 0% | 0% | 0% | 16%
Nc1ncnc2scc(-c3ccc(NC(=O)Cc4cc(F)ccc4F)cc3)c12.O=C(O)C(F)(F)F [SB-731254-M] | 21% | 53% | 98.6% | 45% | 36% | 7% | 36% | 22% | 10% | 0%
N#Cc1cnc2cc(-c3cnc(CNCCN4CCOCC4)s3)ccc2c1Nc1ccc(Oc2ccccc2)cc1 [GW664114] | 9% | 0% | 39% | 25% | 98% | 9% | 99% | 0% | 0% | 8%
